For one compound, residual activity results are on record in ChEMBL document CHEMBL2218924, “A broad activity screen in support of a chemogenomic map for kinase signalling research and drug discovery” (Biochem J, 2013).

Test [1] deals with T1, Ephrin type-B receptor 1 (Homo sapiens) (UniProt P54762).
T1 sequence (whole entry): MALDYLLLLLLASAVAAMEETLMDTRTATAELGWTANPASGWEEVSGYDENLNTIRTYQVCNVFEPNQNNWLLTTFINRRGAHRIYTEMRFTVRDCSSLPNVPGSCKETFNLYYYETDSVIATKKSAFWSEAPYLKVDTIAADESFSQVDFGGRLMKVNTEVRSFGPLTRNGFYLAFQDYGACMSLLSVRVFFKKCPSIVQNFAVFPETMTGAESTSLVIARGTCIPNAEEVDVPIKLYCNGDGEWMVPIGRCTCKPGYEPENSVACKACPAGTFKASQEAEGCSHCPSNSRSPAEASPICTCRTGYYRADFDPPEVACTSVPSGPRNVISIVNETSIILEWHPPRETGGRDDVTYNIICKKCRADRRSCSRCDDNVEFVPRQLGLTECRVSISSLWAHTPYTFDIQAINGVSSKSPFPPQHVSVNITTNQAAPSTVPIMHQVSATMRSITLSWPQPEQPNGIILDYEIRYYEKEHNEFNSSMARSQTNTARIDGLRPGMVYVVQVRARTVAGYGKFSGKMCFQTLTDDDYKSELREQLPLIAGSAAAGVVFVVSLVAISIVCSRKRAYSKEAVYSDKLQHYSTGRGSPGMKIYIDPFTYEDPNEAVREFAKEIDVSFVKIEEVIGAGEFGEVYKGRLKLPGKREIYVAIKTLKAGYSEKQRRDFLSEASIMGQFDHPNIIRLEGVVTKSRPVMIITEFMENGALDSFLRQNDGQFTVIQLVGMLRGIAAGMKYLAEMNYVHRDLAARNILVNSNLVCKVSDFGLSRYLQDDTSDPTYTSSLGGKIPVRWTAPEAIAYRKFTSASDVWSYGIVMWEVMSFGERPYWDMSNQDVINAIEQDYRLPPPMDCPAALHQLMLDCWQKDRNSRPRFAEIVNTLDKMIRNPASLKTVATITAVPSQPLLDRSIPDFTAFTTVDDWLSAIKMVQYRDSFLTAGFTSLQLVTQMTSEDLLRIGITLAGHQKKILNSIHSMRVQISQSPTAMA
The following applies: at 10 µM.

In test [2] the target is T2, Ephrin type-B receptor 2 (Homo sapiens) (UniProt P29323).
T2 sequence (whole entry): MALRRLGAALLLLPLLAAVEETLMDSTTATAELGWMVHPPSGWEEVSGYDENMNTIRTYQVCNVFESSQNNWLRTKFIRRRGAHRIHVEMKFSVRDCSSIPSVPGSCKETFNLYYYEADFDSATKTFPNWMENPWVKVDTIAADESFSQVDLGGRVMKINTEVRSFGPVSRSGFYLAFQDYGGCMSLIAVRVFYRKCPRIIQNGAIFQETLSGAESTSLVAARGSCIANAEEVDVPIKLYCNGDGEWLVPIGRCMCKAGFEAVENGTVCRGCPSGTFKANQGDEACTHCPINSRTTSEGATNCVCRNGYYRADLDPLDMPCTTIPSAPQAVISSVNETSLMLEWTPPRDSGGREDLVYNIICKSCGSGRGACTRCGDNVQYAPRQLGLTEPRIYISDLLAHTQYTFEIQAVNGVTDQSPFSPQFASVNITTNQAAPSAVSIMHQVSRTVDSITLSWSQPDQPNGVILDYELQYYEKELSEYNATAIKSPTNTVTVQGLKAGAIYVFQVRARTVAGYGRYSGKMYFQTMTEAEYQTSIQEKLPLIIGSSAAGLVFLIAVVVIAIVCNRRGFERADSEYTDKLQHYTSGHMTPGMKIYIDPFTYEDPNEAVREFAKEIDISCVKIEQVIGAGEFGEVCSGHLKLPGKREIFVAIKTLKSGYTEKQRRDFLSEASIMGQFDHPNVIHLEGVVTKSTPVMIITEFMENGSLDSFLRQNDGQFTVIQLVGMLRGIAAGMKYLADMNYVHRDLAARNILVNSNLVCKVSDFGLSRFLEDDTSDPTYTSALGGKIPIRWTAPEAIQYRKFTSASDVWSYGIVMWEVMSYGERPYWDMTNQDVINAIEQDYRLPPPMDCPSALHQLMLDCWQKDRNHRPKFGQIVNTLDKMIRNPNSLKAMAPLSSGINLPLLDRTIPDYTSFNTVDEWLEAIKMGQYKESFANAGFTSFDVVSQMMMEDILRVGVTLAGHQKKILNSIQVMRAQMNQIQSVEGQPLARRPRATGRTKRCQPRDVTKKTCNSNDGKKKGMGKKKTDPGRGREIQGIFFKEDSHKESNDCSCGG
The following applies: at 1 µM.

Test [3] addresses T2, Ephrin type-B receptor 2 (Homo sapiens). The following applies: at 10 µM.
The target in test [4] is T3, Ephrin type-B receptor 3 (Homo sapiens) (UniProt P54753).
T3 sequence (whole entry): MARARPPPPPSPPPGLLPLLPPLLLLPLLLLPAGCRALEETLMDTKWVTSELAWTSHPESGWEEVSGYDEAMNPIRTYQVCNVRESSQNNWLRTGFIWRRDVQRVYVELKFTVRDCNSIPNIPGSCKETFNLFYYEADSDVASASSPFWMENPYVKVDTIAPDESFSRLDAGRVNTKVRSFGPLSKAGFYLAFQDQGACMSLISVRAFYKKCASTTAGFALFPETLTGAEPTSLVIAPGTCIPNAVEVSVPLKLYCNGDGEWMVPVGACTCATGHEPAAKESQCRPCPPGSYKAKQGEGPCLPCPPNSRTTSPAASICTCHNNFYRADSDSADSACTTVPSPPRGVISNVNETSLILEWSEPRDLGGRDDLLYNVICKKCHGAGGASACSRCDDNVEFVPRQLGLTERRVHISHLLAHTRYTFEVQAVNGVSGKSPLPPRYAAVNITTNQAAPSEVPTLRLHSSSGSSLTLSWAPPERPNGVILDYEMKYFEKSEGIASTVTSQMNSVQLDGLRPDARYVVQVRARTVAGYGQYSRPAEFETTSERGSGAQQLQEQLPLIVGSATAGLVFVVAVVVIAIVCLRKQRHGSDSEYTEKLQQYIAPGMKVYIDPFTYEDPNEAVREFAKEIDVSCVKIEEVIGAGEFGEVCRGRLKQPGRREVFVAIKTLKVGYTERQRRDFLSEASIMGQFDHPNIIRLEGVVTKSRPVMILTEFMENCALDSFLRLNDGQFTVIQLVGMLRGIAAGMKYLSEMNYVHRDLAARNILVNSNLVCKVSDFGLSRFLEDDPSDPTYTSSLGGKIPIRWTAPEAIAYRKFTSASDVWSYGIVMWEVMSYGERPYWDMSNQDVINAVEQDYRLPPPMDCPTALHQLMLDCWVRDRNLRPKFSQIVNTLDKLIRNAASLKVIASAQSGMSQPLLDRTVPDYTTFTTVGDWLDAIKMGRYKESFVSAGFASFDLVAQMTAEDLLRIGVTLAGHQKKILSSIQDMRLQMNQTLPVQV
The following applies: at 1 µM.

Test [5] concerns the target T3, Ephrin type-B receptor 3 (Homo sapiens). The following applies: at 10 µM.
Test [6] addresses T4, Ephrin type-B receptor 4 (Homo sapiens) (UniProt P54760).
T4 sequence (whole entry): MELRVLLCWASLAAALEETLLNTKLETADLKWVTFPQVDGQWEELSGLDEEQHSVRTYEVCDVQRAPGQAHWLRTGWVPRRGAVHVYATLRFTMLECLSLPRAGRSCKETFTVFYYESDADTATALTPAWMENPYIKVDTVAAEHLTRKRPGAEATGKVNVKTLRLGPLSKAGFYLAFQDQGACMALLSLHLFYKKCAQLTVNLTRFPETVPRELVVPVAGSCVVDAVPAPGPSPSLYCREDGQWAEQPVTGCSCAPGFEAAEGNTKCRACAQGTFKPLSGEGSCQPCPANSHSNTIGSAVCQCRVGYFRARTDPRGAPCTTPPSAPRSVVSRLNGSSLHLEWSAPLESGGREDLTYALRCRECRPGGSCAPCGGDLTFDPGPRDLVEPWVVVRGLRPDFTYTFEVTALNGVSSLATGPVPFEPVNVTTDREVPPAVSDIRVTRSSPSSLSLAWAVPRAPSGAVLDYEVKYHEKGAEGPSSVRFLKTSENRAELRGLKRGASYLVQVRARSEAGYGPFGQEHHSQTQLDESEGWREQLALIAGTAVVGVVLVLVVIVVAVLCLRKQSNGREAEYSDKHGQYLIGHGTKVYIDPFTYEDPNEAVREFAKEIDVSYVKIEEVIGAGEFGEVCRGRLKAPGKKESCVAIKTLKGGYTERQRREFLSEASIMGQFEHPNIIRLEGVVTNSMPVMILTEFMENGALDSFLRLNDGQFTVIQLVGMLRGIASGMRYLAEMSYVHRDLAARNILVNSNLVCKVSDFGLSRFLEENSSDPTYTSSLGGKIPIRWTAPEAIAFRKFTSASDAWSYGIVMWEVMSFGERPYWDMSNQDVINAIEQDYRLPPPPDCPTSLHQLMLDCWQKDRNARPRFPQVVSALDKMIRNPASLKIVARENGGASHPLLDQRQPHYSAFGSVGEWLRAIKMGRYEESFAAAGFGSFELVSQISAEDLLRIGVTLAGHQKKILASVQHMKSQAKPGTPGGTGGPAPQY
The following applies: at 1 µM.

Test [7] has as its target T4, Ephrin type-B receptor 4 (Homo sapiens). The following applies: at 10 µM.
The target of test [8] is Receptor tyrosine-protein kinase erbB-4 (Homo sapiens) (UniProt Q15303). The following applies: at 1 µM.
Test [9] has the same target. The following applies: at 10 µM.
The target of test [10] is Focal adhesion kinase 1 (Homo sapiens) (UniProt Q05397). The following applies: at 1 µM.

Each structure is given as a SMILES string.

Receptor tyrosine-protein kinase erbB-4 (Homo sapiens), sequence (Q15303 whole entry): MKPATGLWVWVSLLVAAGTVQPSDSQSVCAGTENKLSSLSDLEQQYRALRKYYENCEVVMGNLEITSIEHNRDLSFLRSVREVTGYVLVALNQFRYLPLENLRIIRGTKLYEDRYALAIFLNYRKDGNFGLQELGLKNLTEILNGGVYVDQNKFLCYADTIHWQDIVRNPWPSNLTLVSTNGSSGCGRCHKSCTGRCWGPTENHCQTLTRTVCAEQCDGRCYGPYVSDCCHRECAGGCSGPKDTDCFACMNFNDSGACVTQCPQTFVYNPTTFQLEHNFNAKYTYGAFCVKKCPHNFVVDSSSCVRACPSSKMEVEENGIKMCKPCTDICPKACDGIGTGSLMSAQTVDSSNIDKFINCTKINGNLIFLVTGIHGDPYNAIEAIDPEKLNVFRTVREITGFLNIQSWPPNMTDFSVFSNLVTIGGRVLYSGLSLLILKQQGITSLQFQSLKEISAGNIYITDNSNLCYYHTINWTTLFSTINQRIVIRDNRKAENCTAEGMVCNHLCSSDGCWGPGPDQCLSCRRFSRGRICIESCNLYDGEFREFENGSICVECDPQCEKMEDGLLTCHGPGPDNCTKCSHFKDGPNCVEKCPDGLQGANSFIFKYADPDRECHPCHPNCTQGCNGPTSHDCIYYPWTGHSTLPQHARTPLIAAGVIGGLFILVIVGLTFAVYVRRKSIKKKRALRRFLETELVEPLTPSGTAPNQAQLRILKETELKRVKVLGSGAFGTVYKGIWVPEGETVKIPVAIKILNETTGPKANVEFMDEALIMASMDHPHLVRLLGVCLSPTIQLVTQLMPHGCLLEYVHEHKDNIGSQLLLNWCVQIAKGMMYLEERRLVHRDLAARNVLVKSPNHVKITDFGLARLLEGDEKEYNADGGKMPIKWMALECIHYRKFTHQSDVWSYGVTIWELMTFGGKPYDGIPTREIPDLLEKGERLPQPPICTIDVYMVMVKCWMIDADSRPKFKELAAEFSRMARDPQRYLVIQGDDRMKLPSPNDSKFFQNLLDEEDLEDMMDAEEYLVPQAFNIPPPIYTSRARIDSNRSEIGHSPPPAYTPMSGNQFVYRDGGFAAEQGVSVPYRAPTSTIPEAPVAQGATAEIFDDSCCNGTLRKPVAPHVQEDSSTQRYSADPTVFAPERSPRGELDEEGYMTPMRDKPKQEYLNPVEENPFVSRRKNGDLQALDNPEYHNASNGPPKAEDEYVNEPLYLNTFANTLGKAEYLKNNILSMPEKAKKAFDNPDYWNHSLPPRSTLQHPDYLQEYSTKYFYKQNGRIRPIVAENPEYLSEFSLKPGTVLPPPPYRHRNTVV
Focal adhesion kinase 1 (Homo sapiens), sequence (Q05397 2-1052 limits assumed): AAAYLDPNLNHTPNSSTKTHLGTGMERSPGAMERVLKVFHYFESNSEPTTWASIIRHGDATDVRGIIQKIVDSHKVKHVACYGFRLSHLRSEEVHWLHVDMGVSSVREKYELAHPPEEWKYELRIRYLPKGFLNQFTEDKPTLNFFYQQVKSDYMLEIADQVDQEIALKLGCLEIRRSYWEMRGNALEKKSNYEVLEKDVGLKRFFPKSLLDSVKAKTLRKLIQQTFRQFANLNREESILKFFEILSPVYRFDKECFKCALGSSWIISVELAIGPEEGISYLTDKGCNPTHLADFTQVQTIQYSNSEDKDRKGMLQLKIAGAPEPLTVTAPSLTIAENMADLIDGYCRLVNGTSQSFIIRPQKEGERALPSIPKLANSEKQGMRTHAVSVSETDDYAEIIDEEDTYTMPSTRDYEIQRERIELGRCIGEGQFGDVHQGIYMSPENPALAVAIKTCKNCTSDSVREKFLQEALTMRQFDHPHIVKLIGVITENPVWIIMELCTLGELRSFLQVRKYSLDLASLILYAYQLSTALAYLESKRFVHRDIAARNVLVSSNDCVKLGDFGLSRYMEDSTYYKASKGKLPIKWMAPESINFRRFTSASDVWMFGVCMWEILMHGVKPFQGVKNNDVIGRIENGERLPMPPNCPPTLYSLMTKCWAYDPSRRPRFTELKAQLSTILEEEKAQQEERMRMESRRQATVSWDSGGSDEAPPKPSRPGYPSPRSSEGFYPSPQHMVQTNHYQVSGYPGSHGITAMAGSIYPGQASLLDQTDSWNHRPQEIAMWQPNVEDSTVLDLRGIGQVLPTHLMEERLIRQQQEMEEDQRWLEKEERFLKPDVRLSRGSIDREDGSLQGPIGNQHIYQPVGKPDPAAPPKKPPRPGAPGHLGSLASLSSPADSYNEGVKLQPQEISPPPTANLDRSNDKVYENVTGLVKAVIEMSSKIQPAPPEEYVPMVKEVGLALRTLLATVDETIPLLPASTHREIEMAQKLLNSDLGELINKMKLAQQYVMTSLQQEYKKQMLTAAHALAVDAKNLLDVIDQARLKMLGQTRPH

Turning to `O=Nc1c(-c2c(O)[nH]c3ccccc23)[nH]c2ccccc12`, the residual activity in [1] is 13%; in test [2] it was 91%; in test [3] it was 13%; in [4], 105% (inactive); in [5], 103%; in test [6], 67%. Besides, the residual activity in [7] turned out to be 13%; in test [8] it was 107%; in test [9], 99%; in [10] it was 39%.

What is called residual activity is the signal under treatment as a percentage of the control signal.
